Test results: PubChem BioAssay (NCATS)
Several values for one entry are separate records, joined by “and”; a condition that tells them apart may be missing. Equal entries are not always repeated. Records with an inconclusive call do not appear. Where a call stands in place of a potency, no number is given. Activity calls are given as the source filed them. The call rests on the fitted dose curve; in most records, active means well fitted curve in the direction sought with a large enough effect; inconclusive means small, poorly fitted or top-dose-only effect, or another doubt; inactive means no such curve, though single readings can be large; an effect the other way counts as inactive or inconclusive.

How the values were obtained:
[1] = Quantitative highthroughput screen to assess conditional lethalithy of NOMO1 cells grown in RPMI1640 with untreated serum (RPMI+s) (AID 1963876); conditions: NOMO1 AML cells in RPMI+serum, CellTiter-Glo viability, 48 h; series mostly up to 45.8 µM; further: nearly all actives have a fitted effect of over 35% in size
How it was run: (§1)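 Each medium arm—HPLM with 10% dialyzed FBS, or RPMI1640 with 5 mM glucose and 10% untreated or dialyzed FBS—was screened against an 11-point, 3-fold compound titration for 48 h at 37 °C, with CellTiter-Glo luminescence as endpoint.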

[2] = Quantitative highthroughput screen to assess conditional lethalithy of NOMO1 cells grown in RPMI1640 with dialyzed fetal bovine serum (RPMI+ds) (AID 1963877); conditions: NOMO1 in RPMI+dialyzed FBS viability, ATP luminescence, 48 h; series mostly up to 45.8 µM; further: nearly all actives have a fitted effect of over 30% in size
How it was run: as §1

[3] = Quantitative highthroughput screen to assess conditional lethalithy of NOMO1 cells grown in Human Plasma-Like Medium with dialyzed fetal bovine serum (HPLM+ds) (AID 1963878); conditions: NOMO1 AML cells in HPLM+ds, CellTiter-Glo viability, 48 h; series mostly up to 45.8 µM; further: nearly all actives have a fitted effect of over 35% in size
How it was run: as §1

[4] = Quantitative highthroughput screen to assess conditional lethalithy of P12 Ichikawa cells grown in Human Plasma-Like Medium with dialyzed fetal bovine serum (HPLM+ds) (AID 1963879); conditions: ATP luminescence, 48 h; Potency: viability; series mostly up to 45.8 µM; further: nearly all actives have a fitted effect of over 35% in size
How it was run: as §1

[5] = Quantitative highthroughput screen to assess conditional lethalithy of P12 Ichikawa cells grown in RPMI1640 with dialyzed fetal bovine serum (RPMI+ds) (AID 1963880); conditions: ATP luminescence, 48 h; Potency: P12-Ichikawa viability; series mostly up to 45.8 µM; further: nearly all actives have a fitted effect of over 35% in size
How it was run: as §1

[6] = Quantitative highthroughput screen to assess conditional lethalithy of P12 Ichikawa cells grown in RPMI1640 with untreated serum (RPMI+s) (AID 1963881); conditions: ATP luminescence, 48 h; Potency: viability; series mostly up to 45.8 µM; further: nearly all actives have a fitted effect of over 35% in size
How it was run: as §1

[7] = Quantitative highthroughput screen to assess conditional lethalithy of SEM cells grown in Human Plasma-Like Medium with dialyzed fetal bovine serum (HPLM+ds) (AID 1963882); conditions: SEM B-ALL cells in HPLM+ds, CellTiter-Glo viability, 48 h; series mostly up to 45.8 µM; further: nearly all actives have a fitted effect of over 35% in size
How it was run: as §1

[8] = Quantitative highthroughput screen to assess conditional lethalithy of SEM cells grown in RPMI1640 with unreated serum (RPMI+s) (AID 1963883); conditions: SEM B-ALL cells, CellTiter-Glo viability, 48 h; series mostly up to 45.8 µM; further: nearly all actives have a fitted effect of over 35% in size
How it was run: as §1

[9] = Quantitative highthroughput screen to assess conditional lethalithy of SEM cells grown in RPMI1640 with dialyzed fetal bovine serum (RPMI+ds) (AID 1963884); conditions: SEM B-ALL cells, RPMI+dialyzed FBS, CellTiter-Glo viability, 48 h; series mostly up to 45.8 µM; further: nearly all actives have a fitted effect of over 35% in size
How it was run: as §1

[10] = Cellular viability qHTS for adrenocortical cancer (ACC) cell line SW-13 (AID 1963989); conditions: SW-13 ACC cells viability, CellTiter-Glo, 48 h; activity (max response): active compounds read low; further: nearly all actives have a fitted effect of over 65% in size;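 on activity (max response): cells grown in serum-free medium with ITS supplement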
How it was run: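 Here, serum-free SW-13 cultures were dosed up to 46 uM. Following 48 h, ATP-dependent luminescence (CellTiter-Glo) reported viable cells, and logistic modeling produced IC50 values.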

[11] = Cellular viability qHTS for adrenocortical cancer (ACC) cell line NCI-H295R (AID 1963990); conditions: CellTiter-Glo ATP luminescence, 48 h; series mostly up to 46.1 µM; further: nearly all actives have a fitted effect of over 60% in size
How it was run: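 Viability of NCI-H295R after 48 h of treatment (final up to 46 uM) measured through cellular ATP luminescence.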
Potency means the concentration at half of the fitted maximal effect.

Compound: COC(=O)C[C@](O)(CCCC(C)(C)O)C(=O)O[C@@H]1C(OC)=C[C@]23CCCN2CCc2cc4c(cc2[C@H]13)OCO4
- Potency [1]: inactive
- Potency [2]: inactive
- Potency [3]: inactive
- Potency [4]: inactive
- Potency [5]: inactive
- Potency [6]: inactive
- Potency [7]: inactive
- Potency [8]: inactive
- Potency [9]: inactive
- activity (max response) [10]: -15.2% (inactive)
- Potency [11]: inactive

Compound: CC(C)(F)C[C@H](N[C@@H](c1ccc(-c2ccc(S(C)(=O)=O)cc2)cc1)C(F)(F)F)C(=O)NC1(C#N)CC1
- Potency [1]: inactive
- Potency [2]: inactive
- Potency [3]: inactive
- Potency [4]: inactive
- Potency [5]: inactive
- Potency [6]: inactive
- Potency [7]: inactive
- Potency [8]: inactive
- Potency [9]: inactive
- activity (max response) [10]: -2.64% (inactive)
- Potency [11]: inactive

Compound: O=C1NCCc2[nH]c(-c3ccncc3)cc21
- Potency [1]: 18.7 µM (active)
- Potency [2]: 20.9 µM (active)
- Potency [3]: 18.7 µM (active)
- Potency [4]: 16.6 µM (active)
- Potency [5]: 14.8 µM (active)
- Potency [6]: 14.8 µM (active)
- Potency [7]: 13.2 µM (active)
- Potency [8]: 13.2 µM (active)
- Potency [9]: 14.8 µM (active)
- Potency [11]: 7.08 µM (active)

Compound: COc1cc2ncn(-c3cc(OCc4ccccc4S(C)(=O)=O)c(C#N)s3)c2cc1OC
- Potency [1]: inactive
- Potency [2]: inactive
- Potency [3]: inactive
- Potency [4]: inactive
- Potency [5]: inactive
- Potency [6]: inactive
- Potency [7]: inactive
- Potency [8]: inactive
- Potency [9]: inactive
- activity (max response) [10]: -11.8% (inactive)

Compound: CCOc1cc(N)c(Cl)cc1C(=O)NCC1CN(Cc2ccc(F)cc2)CCO1 (stereo unspecified)
- Potency [1]: inactive
- Potency [2]: inactive
- Potency [3]: inactive
- Potency [4]: inactive
- Potency [5]: inactive
- Potency [6]: inactive
- Potency [7]: inactive
- Potency [8]: inactive
- Potency [9]: inactive
- activity (max response) [10]: -20% (inactive) and -11.9% (inactive)
- Potency [11]: inactive

Compound: C[C@H](O)[C@@H]1C(=O)N2C(C(=O)O)=C(S[C@@H]3CN[C@H](CNS(N)(=O)=O)C3)[C@@H](C)[C@@H]12
- Potency [1]: inactive
- Potency [2]: inactive
- Potency [3]: inactive
- Potency [4]: inactive
- Potency [5]: inactive
- Potency [6]: inactive
- Potency [7]: inactive
- Potency [8]: inactive
- Potency [9]: inactive
- activity (max response) [10]: 8.99% (inactive)
- Potency [11]: inactive

Compound: NC(=O)c1ncn([C@@H]2O[C@H](CO)[C@@H](O)[C@@H]2O)c1O
- Potency [1]: inactive
- Potency [2]: inactive
- Potency [3]: inactive
- Potency [4]: inactive
- Potency [5]: inactive
- Potency [6]: inactive
- Potency [7]: inactive
- Potency [8]: inactive
- Potency [9]: inactive

Compound: CCC1=C(C)CN(C(=O)NCCc2ccc(S(=O)(=O)NC(=O)NC3CCC(C)CC3)cc2)C1=O (stereo unspecified)
- Potency [1]: inactive
- Potency [2]: inactive
- Potency [3]: inactive
- Potency [4]: inactive
- Potency [5]: inactive
- Potency [6]: inactive
- Potency [7]: inactive
- Potency [8]: inactive
- Potency [9]: inactive
- activity (max response) [10]: -7.59% (inactive)
- Potency [11]: inactive

Compound: COc1cc(F)c(C(C)C)cc1-c1ccc(C(F)(F)F)cc1CN1C(=O)O[C@H](c2cc(C(F)(F)F)cc(C(F)(F)F)c2)[C@@H]1C
- Potency [1]: inactive
- Potency [2]: inactive
- Potency [3]: inactive
- Potency [4]: inactive
- Potency [5]: inactive
- Potency [6]: inactive
- Potency [7]: inactive
- Potency [8]: inactive
- Potency [9]: inactive
- activity (max response) [10]: -14.8% (inactive)
- Potency [11]: inactive

Compound: CN(C)CCN(Cc1ccc(Cl)cc1)c1ccccn1
- Potency [1]: inactive
- Potency [2]: inactive
- Potency [3]: inactive
- Potency [4]: inactive
- Potency [5]: inactive
- Potency [6]: inactive
- Potency [7]: inactive
- Potency [8]: inactive
- Potency [9]: inactive
- activity (max response) [10]: -3.95% (inactive)
- Potency [11]: inactive

Compound: CN1CCN2c3ncccc3Cc3ccccc3C2C1 (stereo unspecified)
- Potency [1]: inactive
- Potency [2]: inactive
- Potency [3]: inactive
- Potency [4]: inactive
- Potency [5]: inactive
- Potency [6]: inactive
- Potency [7]: inactive
- Potency [8]: inactive
- Potency [9]: inactive
- activity (max response) [10]: -3.47% (inactive)

Compound: C[C@H]1Oc2cc(cnc2N)-c2c(nn(C)c2C#N)CN(C)C(=O)c2ccc(F)cc21
- Potency [1]: inactive
- Potency [2]: inactive
- Potency [3]: inactive
- Potency [4]: inactive
- Potency [5]: inactive
- Potency [6]: inactive
- Potency [7]: inactive
- Potency [8]: inactive
- Potency [9]: inactive
- activity (max response) [10]: -27% (inactive)
- Potency [11]: 17.8 µM (active)

Compound: O=C(NC1CCOCC1)c1ccc(-c2cc(-c3cn[nH]c3-c3ccccn3)ccn2)cc1
- Potency [1]: inactive
- Potency [2]: inactive
- Potency [3]: inactive
- Potency [4]: inactive
- Potency [5]: inactive
- Potency [6]: inactive
- Potency [7]: inactive
- Potency [8]: inactive
- Potency [9]: inactive
- activity (max response) [10]: 6.28% (inactive)
- Potency [11]: inactive

Compound: C=C1c2cccc(O)c2C(O)=C2C(=O)[C@@]3(O)C(O)=C(C(N)=O)C(=O)[C@@H](N(C)C)[C@@H]3[C@@H](O)[C@H]12
- Potency [1]: inactive
- Potency [2]: inactive
- Potency [3]: inactive
- Potency [4]: inactive
- Potency [5]: inactive
- Potency [6]: inactive
- Potency [7]: inactive
- Potency [8]: inactive
- Potency [9]: inactive
- activity (max response) [10]: -8.37% (inactive)
- Potency [11]: inactive

Compound: O=c1c(-c2ccc(O)cc2)coc2cc(O)ccc12
- Potency [1]: inactive
- Potency [2]: inactive
- Potency [3]: inactive
- Potency [4]: inactive
- Potency [5]: inactive
- Potency [6]: inactive
- Potency [7]: inactive
- Potency [8]: inactive
- Potency [9]: inactive
- activity (max response) [10]: -14.3% (inactive)

Compound: O=C(NCCCCN1CCOCC1)c1cc2ccccc2o1
- Potency [1]: inactive
- Potency [2]: inactive
- Potency [3]: inactive
- Potency [4]: inactive
- Potency [5]: inactive
- Potency [6]: inactive
- Potency [7]: inactive
- Potency [8]: inactive
- Potency [9]: inactive
- activity (max response) [10]: 10.7% (inactive)
- Potency [11]: inactive

Compound: COc1cc(O)c2c(c1)C1OC1C[C@H](O)[C@H](O)C(=O)C=CC[C@H](C)OC2=O (stereo partly specified)
- Potency [1]: 13.2 µM (active)
- Potency [2]: 13.2 µM (active)
- Potency [3]: 10.5 µM (active)
- Potency [4]: 18.7 µM (active)
- Potency [5]: 18.7 µM (active)
- Potency [6]: 18.7 µM (active)
- Potency [7]: 4.69 µM (active)
- Potency [8]: 7.43 µM (active)
- Potency [9]: 4.18 µM (active)
- Potency [10]: 15.8 µM (active)
- Potency [11]: 15.8 µM (active)
